Reference: the supplement of paper PMC6522484
± gives the standard deviation of the averaged measurements.

Legend:
[1] = tested on: DLD1; test: cell viability (CellTiter-Glo) relative to plate median (fraction of plate median); higher = more viable cells; settings: 10 µM, treatment time 24 h
Procedure, shortened: (§1)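 In 384-well plates, colorectal cancer lines with stable lentiviral 7TFP or TCF4/Wnt firefly luciferase reporters were seeded and, 24 h later, given kinase inhibitor library compounds at a final 10 µM for 24 h. A Tecan F500 reader measured firefly luciferase on one plate and CellTiterGlo on a parallel plate. Reported figures are two-replicate means of well signals normalised to the plate median, computed additively in webcellHTS2 without log transformation.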

[2] = tested on: HCT116; test: as above; settings: 10 µM; treatment time 24 h; reporter: TCF4/Wnt
Procedure, shortened: as §1

[3] = tested on: SW480; test: as above; settings: 10 µM; treatment time 24 h; reporter: 7TFP
Procedure, shortened: as §1

[4] = tested on: DLD1; test: TCF/Wnt firefly luciferase reporter signal relative to plate median (fraction of plate median); higher = higher Wnt reporter signal; settings: 10 µM, treatment time 24 h
Procedure, shortened: as §1

[5] = tested on: HCT116; test: as above; settings: 10 µM; treatment time 24 h; reporter: TCF4/Wnt
Procedure, shortened: as §1

[6] = tested on: SW480; test: as above; settings: 10 µM; treatment time 24 h; reporter: 7TFP
Procedure, shortened: as §1

| Compound | cell viability ([1]; reporter: 7TFP) | cell viability ([1]; reporter: TCF4/Wnt) | cell viability [2] | cell viability [3] | TCF/Wnt firefly luciferase reporter signal ([4]; reporter: 7TFP) | TCF/Wnt firefly luciferase reporter signal ([4]; reporter: TCF4/Wnt) | TCF/Wnt firefly luciferase reporter signal [5] | TCF/Wnt firefly luciferase reporter signal [6] |
| --- | --- | --- | --- | --- | --- | --- | --- | --- |
| COC(=O)Nc1ccc(-c2nc(N3CCOCC3)c3cnn(C4CCN(C(=O)OC)CC4)c3n2)cc1 | 1.13 ± 0.014 | 1.13 ± 0.028 | 1.105 ± 0.0071 | 1.11 ± 0.028 | 1.07 ± 0.057 | 0.973 ± 0.053 | 1.23 ± 0.12 | 1.11 ± 0.085 |
| CC(C)NC[C@@H](C(=O)N1CCN(c2ncnc3c2[C@H](C)C[C@H]3O)CC1)c1ccc(Cl)cc1 | 0.947 ± 0.031 | 1.1 ± 0.021 | 0.917 ± 0.0092 | 1.04 ± 0.042 | 0.922 ± 0.029 | 0.951 ± 0.31 | 1.08 ± 0.27 | 0.999 ± 0.016 |
| COC(=O)Nc1ccc(-c2nc(N3CCOCC3)c3cnn(C4CCN(Cc5cccnc5)CC4)c3n2)cc1 | 0.796 ± 0.069 | 0.872 ± 0.036 | 0.759 ± 0.059 | 1.055 ± 0.0071 | 0.372 ± 0.064 | 0.632 ± 0.04 | 0.595 ± 0.068 | 0.765 ± 0.066 |
| O=C(Nc1cccc(Cl)c1)Nc1ncc(CCNc2ncnc3ccsc23)s1 | 0.87 ± 0.023 | 0.8545 ± 0.0064 | 0.947 ± 0.03 | 0.922 ± 0.012 | 0.743 ± 0.15 | 0.952 ± 0.029 | 1.45 | 0.82 ± 0.061 |
| C[C@]1(O)C[C@@H](c2nc(-c3ccc4ccc(-c5ccccc5)nc4c3)c3c(N)nccn32)C1 [Linsitinib (OSI-906)] | 0.876 ± 0.018 | 0.856 ± 0.15 | 0.82 ± 0.0099 | 0.995 ± 0.021 | 1.11 ± 0.078 | 1.33 ± 0.23 | 1.29 ± 0.12 | 1.27 ± 0.057 |
| NC1(Cc2ccc(Cl)cc2)CCN(c2ncnc3[nH]ccc23)CC1 | 1.18 ± 0.05 | 1.105 ± 0.0071 | 0.787 ± 0.073 | 1.02 ± 0.035 | 1.03 ± 0.045 | 0.886 ± 0.078 | 1.02 ± 0.32 | 1.01 ± 0.11 |
| CNC(=O)c1ccc(-c2cnc3ncc(Cc4ccc5ncccc5c4)n3n2)cc1F | 0.987 ± 0.089 | 0.931 ± 0.043 | 1.22 ± 0.2 | 0.8805 ± 0.0064 | 1.07 ± 0.078 | 1.14 ± 0.16 | 0.899 ± 0.02 | 0.652 ± 0.26 |
| Cn1cnc(N)c2ncnc1-2 [3-Methyladenine] | 1.07 ± 0.078 | 1.11 ± 0.12 | 1.13 ± 0.014 | 0.867 ± 0.1 | 1.17 ± 0.13 | 1.12 ± 0.11 | 1.03 ± 0.066 | 0.733 ± 0.24 |
| Cn1cc(C2=C(c3ccc(Cl)cc3Cl)C(=O)NC2=O)c2ccccc21 | 1.05 ± 0.18 | 0.952 ± 0.058 | 1.01 ± 0.088 | 0.993 ± 0.067 | 1.4 ± 0.057 | 1.35 ± 0.43 | 1.56 ± 0.61 | 1.35 ± 0.16 |
| O=C(NCCCNc1nc(Nc2cccc(NC(=O)N3CCCC3)c2)ncc1I)c1cccs1 | 0.966 ± 0.19 | 0.97 ± 0.21 | 0.817 ± 0.6 | 1.06 ± 0.14 | 0.81 ± 0.0057 | 0.882 ± 0.32 | 1.06 ± 1.1 | 1.06 ± 0.021 |
| CC(C)n1nc(-c2cc3cc(O)ccc3[nH]2)c2c(N)ncnc21 | 0.86 ± 0.18 | 0.984 ± 0.037 | 0.698 ± 0.067 | 1.15 ± 0.085 | 0.557 ± 0.016 | 0.752 ± 0.0057 | 0.547 ± 0.061 | 0.636 ± 0.26 |
| Cc1cc(C(C)Nc2ccccc2)c2nc(N3CCOCC3)cc(=O)n2c1 (stereo not drawn) | 0.997 ± 0.13 | 0.909 ± 0.04 | 1.115 ± 0.0071 | 0.909 ± 0.071 | 1.15 ± 0.11 | 1.21 ± 0.05 | 1.15 ± 0.092 | 0.679 ± 0.3 |
| CCn1nnc2c(N3CCOCC3)nc(-c3ccc(NC(=O)Nc4ccc(C(=O)N5CCN(C)CC5)cc4)cc3)nc21 | 1.21 ± 0.16 | 1.09 ± 0.092 | 0.683 ± 0.11 | 1.14 ± 0.028 | 0.633 ± 0.025 | 1.19 ± 0.042 | 0.59 ± 0.19 | 0.821 ± 0.054 |
| CN(C)C/C=C/C(=O)Nc1cc2c(Nc3ccc(F)c(Cl)c3)ncnc2cc1O[C@H]1CCOC1 [Afatinib (BIBW2992)] | 0.916 ± 0.074 | 0.843 ± 0.0092 | 0.635 ± 0.19 | 1.18 ± 0.042 | 0.292 ± 0.089 | 0.407 ± 0.0014 | 0.131 ± 0.091 | 0.447 ± 0.19 |
| CNC(=O)CN1CCC(Oc2cc3c(Nc4cccc(Cl)c4F)ncnc3cc2OC)CC1 | 1 ± 0.081 | 1.01 ± 0.059 | 1.05 ± 0.028 | 0.893 ± 0.0042 | 0.943 ± 0.19 | 0.862 ± 0.35 | 0.656 ± 0.43 | 0.849 ± 0.07 |
| COc1cc2c(Oc3ccc(NC(=O)C4(C(=O)Nc5ccc(F)cc5)CC4)cc3F)ccnc2cc1OCCCN1CCOCC1 | 0.845 ± 0.044 | 0.875 ± 0.042 | 0.845 ± 0.12 | 1.03 ± 0.13 | 0.794 ± 0.15 | 0.568 ± 0.054 | 1.2 ± 0.28 | 0.838 ± 0.4 |
